# The supplement of paper PMC10849652
# Of roughly 8,800 targets only a part is listed; those with a hit were picked by preference. About 0.5% of all pairs of compound and target were hits. A number with no mark means an inactive call.
# What was measured:
# Assay in all cases: log2 fold change, soluble protein after heating vs DMSO (PISA); higher = thermal stabilisation; K562 lysate, 10 uM; active = over 0.2 and 3.5 SD of the protein, either way, in both replicates (recomputed)
# [1] = compound: Cc1cn(-c2cc(NC(=O)c3ccc(C)c(Nc4nccc(-c5cccnc5)n4)c3)cc(C(F)(F)F)c2)cn1 [nilotinib]
# Outline: (§1)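 Values give the log-two fold change in thermal stability against solvent controls, from duplicates. Crude K562 extract at 1 mg/mL protein, made by dounce homogenisation in PBS pH 7.4 with 1 mM MgCl2, was treated with 10 μM compound for 30 min. After 3 min heating across 48°C-58°C, aliquots were pooled, adjusted to 0.5% NP-40 at 4°C and centrifuged at 21,000xg for 90 min. The supernatant was measured by TMTpro 16plex LC-MS/MS with channel sums equalised.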
# [2] = compound: Cc1nc(Nc2n[nH]c3c2CN(C(=O)N[C@H](CN(C)C)c2ccccc2)C3(C)C)c2sccc2n1
# Outline: as §1
# [3] = compound: Cc1nc(Nc2ncc(C(=O)Nc3c(C)cccc3Cl)s2)cc(N2CCN(CCO)CC2)n1 [dasatinib]
# Outline: as §1
# [4] = compound: Cc1ncc(-c2ccnc(Nc3ccc(S(C)(=O)=O)cc3)n2)n1C(C)C
# Outline: as §1
# [5] = compound: Cn1cc(-c2ccc3c(c2)CCN3C(=O)Cc2cccc(C(F)(F)F)c2)c2c(N)ncnc21
# Outline: as §1
# [6] = compound: Cn1cc(CNCC2CCN(c3ncc(C(=O)NO)cn3)CC2)c2ccccc21 [quisinostat]
# Outline: as §1
# [7] = compound: Cn1cncc1[C@@](N)(c1ccc(Cl)cc1)c1ccc2c(c1)c(-c1cccc(Cl)c1)cc(=O)n2C [tipifarnib]
# Outline: as §1
# [8] = compound: NC(=O)Nc1cc(-c2cccc(F)c2)sc1C(=O)N[C@H]1CCCNC1
# Outline: as §1
# [9] = compound: NC(=O)c1cnc(N[C@@H]2CCCC[C@@H]2N)nc1Nc1cccc(-n2nccn2)c1
# Outline: as §1
# [10] = compound: NC1(c2ccc(-c3nc4ccn5c(=O)[nH]nc5c4cc3-c3ccccc3)cc2)CCC1
# Outline: as §1
# Sequence of UniProt Q8NAV1 (Q8NAV1 whole entry, looked up): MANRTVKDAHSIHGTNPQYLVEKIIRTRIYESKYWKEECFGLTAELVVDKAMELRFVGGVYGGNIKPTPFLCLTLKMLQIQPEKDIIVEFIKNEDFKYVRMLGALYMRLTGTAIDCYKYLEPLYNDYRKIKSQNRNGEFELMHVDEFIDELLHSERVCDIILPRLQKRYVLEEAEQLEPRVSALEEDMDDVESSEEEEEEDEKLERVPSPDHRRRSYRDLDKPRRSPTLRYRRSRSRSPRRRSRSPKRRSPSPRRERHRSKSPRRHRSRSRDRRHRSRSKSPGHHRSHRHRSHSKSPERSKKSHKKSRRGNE
# Sequence of UniProt Q8N4L2 (Q8N4L2 whole entry, looked up): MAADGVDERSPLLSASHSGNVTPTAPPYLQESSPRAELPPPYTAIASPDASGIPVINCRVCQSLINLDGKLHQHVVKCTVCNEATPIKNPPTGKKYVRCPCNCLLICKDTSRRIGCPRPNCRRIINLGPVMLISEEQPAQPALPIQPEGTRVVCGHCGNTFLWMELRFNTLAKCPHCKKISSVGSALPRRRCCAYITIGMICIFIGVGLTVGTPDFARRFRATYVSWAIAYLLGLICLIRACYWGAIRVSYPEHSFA
# Sequence of UniProt P28065 (P28065 whole entry, looked up): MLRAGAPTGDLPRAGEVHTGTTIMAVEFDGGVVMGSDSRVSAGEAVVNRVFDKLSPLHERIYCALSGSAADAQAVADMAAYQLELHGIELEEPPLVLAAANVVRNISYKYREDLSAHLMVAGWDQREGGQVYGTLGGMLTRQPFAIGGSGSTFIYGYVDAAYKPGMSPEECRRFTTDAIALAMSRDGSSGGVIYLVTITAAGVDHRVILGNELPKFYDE
# Sequence of UniProt Q5VU43 (Q5VU43 whole entry, looked up): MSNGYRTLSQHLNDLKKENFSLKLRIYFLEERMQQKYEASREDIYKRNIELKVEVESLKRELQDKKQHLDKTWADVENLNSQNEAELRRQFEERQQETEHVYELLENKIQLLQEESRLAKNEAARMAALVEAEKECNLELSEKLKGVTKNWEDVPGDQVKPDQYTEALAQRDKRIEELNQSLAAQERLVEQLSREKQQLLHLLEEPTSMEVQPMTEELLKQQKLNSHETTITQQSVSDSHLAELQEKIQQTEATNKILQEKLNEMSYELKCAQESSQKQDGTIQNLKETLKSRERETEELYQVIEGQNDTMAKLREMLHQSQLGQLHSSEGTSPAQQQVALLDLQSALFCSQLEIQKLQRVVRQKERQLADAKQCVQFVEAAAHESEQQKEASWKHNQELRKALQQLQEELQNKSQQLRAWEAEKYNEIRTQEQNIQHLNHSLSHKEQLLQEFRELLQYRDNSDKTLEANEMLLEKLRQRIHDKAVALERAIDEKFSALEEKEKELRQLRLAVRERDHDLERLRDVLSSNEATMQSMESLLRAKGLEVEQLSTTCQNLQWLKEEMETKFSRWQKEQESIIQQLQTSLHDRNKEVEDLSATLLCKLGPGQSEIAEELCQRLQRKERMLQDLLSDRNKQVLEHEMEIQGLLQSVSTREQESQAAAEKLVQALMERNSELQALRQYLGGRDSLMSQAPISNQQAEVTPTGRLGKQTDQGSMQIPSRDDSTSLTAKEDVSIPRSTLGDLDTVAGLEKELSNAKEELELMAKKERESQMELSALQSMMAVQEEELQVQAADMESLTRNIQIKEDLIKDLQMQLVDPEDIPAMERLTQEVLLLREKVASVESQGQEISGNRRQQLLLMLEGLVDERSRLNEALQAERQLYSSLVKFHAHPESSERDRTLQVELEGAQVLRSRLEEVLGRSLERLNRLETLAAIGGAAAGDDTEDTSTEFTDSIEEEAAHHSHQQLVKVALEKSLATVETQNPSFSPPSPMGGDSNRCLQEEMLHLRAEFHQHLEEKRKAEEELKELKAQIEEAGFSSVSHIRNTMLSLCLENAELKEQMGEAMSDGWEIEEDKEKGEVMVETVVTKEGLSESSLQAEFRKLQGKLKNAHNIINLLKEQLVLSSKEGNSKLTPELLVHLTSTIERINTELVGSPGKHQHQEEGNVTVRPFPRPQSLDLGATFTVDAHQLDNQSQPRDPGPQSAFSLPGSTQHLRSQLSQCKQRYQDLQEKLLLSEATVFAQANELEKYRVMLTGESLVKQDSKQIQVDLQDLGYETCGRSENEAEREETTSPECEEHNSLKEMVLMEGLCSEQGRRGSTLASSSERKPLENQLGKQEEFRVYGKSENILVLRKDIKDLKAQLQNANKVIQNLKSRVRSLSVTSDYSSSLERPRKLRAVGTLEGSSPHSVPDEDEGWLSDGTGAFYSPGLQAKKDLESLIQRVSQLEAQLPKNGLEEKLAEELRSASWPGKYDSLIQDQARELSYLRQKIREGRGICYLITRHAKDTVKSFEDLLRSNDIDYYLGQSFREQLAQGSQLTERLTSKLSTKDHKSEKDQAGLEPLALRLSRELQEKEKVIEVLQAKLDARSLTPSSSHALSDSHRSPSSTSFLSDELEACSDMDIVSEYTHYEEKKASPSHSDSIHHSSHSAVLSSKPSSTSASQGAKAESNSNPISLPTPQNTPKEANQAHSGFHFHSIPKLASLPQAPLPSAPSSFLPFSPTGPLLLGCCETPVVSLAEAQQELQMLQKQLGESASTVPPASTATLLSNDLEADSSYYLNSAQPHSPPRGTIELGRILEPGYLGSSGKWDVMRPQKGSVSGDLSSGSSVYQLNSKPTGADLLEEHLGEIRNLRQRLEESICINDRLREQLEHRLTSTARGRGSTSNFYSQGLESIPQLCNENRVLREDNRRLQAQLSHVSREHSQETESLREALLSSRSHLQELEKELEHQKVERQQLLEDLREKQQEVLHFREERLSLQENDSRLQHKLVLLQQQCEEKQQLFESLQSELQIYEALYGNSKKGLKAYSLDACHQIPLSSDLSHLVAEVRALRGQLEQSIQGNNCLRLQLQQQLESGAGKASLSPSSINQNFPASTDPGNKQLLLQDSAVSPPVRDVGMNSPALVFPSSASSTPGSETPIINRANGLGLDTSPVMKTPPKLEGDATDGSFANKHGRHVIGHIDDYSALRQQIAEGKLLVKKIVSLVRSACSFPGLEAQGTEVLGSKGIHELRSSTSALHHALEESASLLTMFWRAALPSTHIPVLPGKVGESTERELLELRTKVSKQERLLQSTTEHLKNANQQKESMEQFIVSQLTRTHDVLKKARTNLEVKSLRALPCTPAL
# Sequence of UniProt Q15269 (Q15269 whole entry, looked up): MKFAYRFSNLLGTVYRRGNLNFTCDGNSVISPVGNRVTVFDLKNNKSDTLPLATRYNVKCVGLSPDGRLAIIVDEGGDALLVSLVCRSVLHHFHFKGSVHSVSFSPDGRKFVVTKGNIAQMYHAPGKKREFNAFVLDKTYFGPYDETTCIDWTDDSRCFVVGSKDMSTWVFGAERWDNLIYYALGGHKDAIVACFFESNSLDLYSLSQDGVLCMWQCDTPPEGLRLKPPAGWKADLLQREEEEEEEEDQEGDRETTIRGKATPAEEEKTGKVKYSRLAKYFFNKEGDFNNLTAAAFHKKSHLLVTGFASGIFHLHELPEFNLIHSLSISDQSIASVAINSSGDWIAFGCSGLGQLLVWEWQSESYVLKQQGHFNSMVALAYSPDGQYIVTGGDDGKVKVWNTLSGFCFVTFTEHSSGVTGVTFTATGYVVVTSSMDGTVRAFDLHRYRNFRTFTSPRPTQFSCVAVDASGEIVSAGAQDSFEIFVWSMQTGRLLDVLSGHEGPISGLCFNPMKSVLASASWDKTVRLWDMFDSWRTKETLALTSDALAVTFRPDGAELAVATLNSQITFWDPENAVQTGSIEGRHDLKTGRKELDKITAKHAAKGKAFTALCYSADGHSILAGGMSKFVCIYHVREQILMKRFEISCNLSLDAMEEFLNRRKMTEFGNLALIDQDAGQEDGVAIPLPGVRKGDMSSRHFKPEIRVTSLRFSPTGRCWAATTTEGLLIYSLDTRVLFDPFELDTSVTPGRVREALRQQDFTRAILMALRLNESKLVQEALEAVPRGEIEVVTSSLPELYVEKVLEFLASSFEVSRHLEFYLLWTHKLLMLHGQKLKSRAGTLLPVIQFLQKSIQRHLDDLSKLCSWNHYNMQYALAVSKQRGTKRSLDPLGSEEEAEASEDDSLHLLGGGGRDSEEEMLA
# Sequence of UniProt Q93096 (Q93096 whole entry, looked up): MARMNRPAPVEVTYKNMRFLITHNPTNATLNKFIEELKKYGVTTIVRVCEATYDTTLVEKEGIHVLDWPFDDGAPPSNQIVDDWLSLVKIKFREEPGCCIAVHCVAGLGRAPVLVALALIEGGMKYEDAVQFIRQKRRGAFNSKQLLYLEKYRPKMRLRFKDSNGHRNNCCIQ
# Sequence of UniProt Q9NVU0 (Q9NVU0 whole entry, looked up): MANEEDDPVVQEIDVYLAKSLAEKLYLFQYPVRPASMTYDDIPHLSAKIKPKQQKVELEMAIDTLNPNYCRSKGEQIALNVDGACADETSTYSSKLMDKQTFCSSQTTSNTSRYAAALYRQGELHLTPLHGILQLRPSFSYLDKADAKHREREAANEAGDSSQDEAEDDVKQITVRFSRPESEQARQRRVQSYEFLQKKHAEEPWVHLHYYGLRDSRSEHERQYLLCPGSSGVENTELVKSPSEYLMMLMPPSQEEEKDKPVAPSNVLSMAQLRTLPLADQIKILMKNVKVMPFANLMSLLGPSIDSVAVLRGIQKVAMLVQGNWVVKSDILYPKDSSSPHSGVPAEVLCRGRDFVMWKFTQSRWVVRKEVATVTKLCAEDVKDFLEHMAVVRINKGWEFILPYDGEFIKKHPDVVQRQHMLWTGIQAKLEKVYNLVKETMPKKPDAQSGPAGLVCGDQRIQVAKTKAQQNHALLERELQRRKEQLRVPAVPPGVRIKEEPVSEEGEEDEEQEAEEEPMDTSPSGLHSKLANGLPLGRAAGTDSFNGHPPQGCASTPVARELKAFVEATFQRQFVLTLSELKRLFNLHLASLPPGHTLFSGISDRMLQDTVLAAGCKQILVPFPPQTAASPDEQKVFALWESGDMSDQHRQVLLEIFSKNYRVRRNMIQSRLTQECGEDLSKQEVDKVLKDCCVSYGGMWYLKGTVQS
Target,log2 fold change [1],log2 fold change [2],log2 fold change [3],log2 fold change [4],log2 fold change [5],log2 fold change [6],log2 fold change [7],log2 fold change [8],log2 fold change [9],log2 fold change [10]
PCBP3 (UniProt P57721),0.015,-0.022,-0.005,0.018,-0.025,-0.004,0,-0.023,-0.014,0.012
PHKA2 (UniProt P46019),0.005,0.163,-0.05,0.019,-0.028,-0.148,0.015,0.302 (active),0.001,-0.037
PRKD2 isoform 3 (UniProt Q9BZL6),0.079,-0.229,0.028,-0.054,0.04,-0.046,0.069,-0.115,0.06,-0.01
PCBD2 (UniProt Q9H0N5),0.01,-0.045,0.011,-0.063,0.051,-0.08,-0.101,0.033,0.069,-0.066
PIK3R1 (UniProt P27986),-0.041,-0.072,-0.024,0.058,0.004,-0.027,0.039,0.042,0.021,0.249
PIP4K2C (UniProt Q8TBX8),0.169,-0.015,0.047,0.298,0.029,-0.095,-0.012,0.035,0.033,-0.085
PTP4A1 (UniProt Q93096),-0.035,0.005,0.026,-0.057,0,0.151,0.011,-0.059,-0.011,-0.029
PICALM (UniProt Q13492),-0.012,-0.01,-0.036,-0.009,0.001,-0.003,-0.042,-0.018,0.012,0.007
PDE4DIP isoform 4 (UniProt Q5VU43),-0.026,0.004,0.007,-0.015,-0.029,-0.083,-0.032,-0.018,-0.034,-0.011
PRKCSH isoform 2 (UniProt P14314),-0.004,0.099,0.088,0.116,0.003,-0.157,-0.081,-0.079,0.038,-0.192
POLR3E (UniProt Q9NVU0),0.017,-0.054,-0.035,-0.018,0.018,-0.023,0.04,0.037,0.009,-0.001
PSMB9 (UniProt P28065),0.019,0.092,-0.031,-0.098,-0.033,-0.213,0.024,0.027,0.034,-0.076
PRPH isoform 2 (UniProt P41219),-0.022,0.032,-0.019,-0.024,0.036,0.034,-0.02,-0.027,0.028,0.094
PIP4P2 (UniProt Q8N4L2),0.287 (active),-0.073,-0.171,-0.015,-0.048,0.035,-0.148,-0.016,0.121,-0.007
PUM1 isoform 3 (UniProt Q14671),-0.072,-0.012,-0.027,0.03,0.016,0.01,-0.057,0.004,-0.021,0.028
PRPF38A (UniProt Q8NAV1),0.076,0.018,-0.055,-0.088,-0.001,-0.452 (active),-0.016,0.092,0.003,0.049
PFN1 (UniProt P07737),-0.002,0.002,0.022,-0.008,-0.006,0.008,0.03,-0.018,-0.018,0.014
PDS5A (UniProt Q29RF7),-0.013,-0.002,-0.081,-0.003,0.008,-0.113,0.001,0.047,0.011,-0.023
PTGES2 (UniProt Q9H7Z7),0.446,-0.044,0.01,-0.019,0.015,-0.046,-0.057,-0.012,-0.056,-0.078
PTPN23 (UniProt Q9H3S7),-0.003,-0.029,-0.034,-0.002,0.01,0.002,0,0.024,0.025,0.005
PIKFYVE (UniProt Q9Y2I7),0.017,-0.017,-0.022,-0.015,0.009,-0.014,-0.035,0.007,0.027,-0.005
POLR2B (UniProt P30876),-0.027,0.01,-0.065,0.004,0.003,-0.057,-0.012,0.027,-0.004,-0.03
PRKAB2 (UniProt O43741),0.033,0.203,-0.049,0.106,0.042,-0.031,-0.031,0.14,0.036,0.023
PTPN7 isoform 3 (UniProt P35236),-0.03,0.017,-0.088,-0.021,0.064,0.008,0.054,-0.006,-0.015,-0.043
PDPK1 (UniProt O15530),-0.093,0.314,-0.014,-0.093,0,-0.094,-0.011,0.619 (active),0.019,-0.059
PIP4K2B (UniProt P78356),0.032,0.024,0.151,0.093,0.008,-0.017,-0.007,0,0.002,-0.034
PDCD4 (UniProt Q53EL6),0.028,0.019,-0.026,0.035,0.005,-0.044,-0.008,-0.01,0.009,-0.013
PEF1 (UniProt Q9UBV8),0.026,0.013,0.012,-0.015,-0.004,0.08,0.028,-0.018,0.005,0.011
PWP2 (UniProt Q15269),0.016,-0.006,-0.033,-0.032,-0.023,-0.056,0.004,0.036,-0.022,0.011
PFKFB2 (UniProt O60825),-0.04,0.011,0.017,-0.043,0.014,0.024,-0.011,-0.046,-0.003,-0.009
